In all, about 35,000 sequences were measured (“fluorescence intensity (a.u.)”: median about 10,000, highest 2% from about 52,000 on). Shown is part of a subset that was picked to be rich in the highest values.

This assay addresses T1, OsWOX13 (Oryza sativa, UniProt Q5QMM3 1-267).
T1 sequence: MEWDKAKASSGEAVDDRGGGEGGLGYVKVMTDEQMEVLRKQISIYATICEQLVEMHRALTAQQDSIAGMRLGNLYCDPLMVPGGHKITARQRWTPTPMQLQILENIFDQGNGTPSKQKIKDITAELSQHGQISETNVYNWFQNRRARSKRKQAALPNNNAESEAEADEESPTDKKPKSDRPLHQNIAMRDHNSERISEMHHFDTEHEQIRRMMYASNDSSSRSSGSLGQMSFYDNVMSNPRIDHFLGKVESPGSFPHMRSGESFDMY
Briefly: protein-binding microarray (RPBM); PBS, 2% BSA, 51.3 ng/ul salmon testes DNA, 50 uM zinc acetate, 200 nM TF, 25 C, 1 h; high values mean tight binding. To be noted: protein: recombinant; tags: N-terminal polyhistidine and DsRed monomer fusion (pET32a); label: CyDye5-dUTP incorporated in the synthesized complementary strand; 3' TTTTT single-stranded linker to array surface; dsDNA, one strand shown. The essentials: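 A custom Agilent array was converted to double-stranded form by primer extension with Cy5-dUTP and blocked with 2% BSA. Protein at 200 nM in PBS with 2% BSA, salmon testes DNA and 50 µM zinc acetate was applied for 1 h at 25 °C, followed by washing. The proteins were polyhistidine–DsRed N-terminal fusions of transcription factors, expressed in E. coli BL21-CodonPlus and Ni–NTA-purified. The binding signal is per-feature fluorescence intensity (arbitrary units) from an Axon 4000B scanner.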
Take “CCCTTACTGATTGGACGGTCCCGCGCATAAGCATGCGCACCGGAGTCACCTAGTGCAG”: the binding signal was 27800 fluorescence intensity (a.u.). In the case of “TGAAATTTCTCTTCATTTTGTTTTAAATCCTGGACAGACACGGAGTCACCTAGTGCAG”, the binding signal was 3370 fluorescence intensity (a.u.).

On to “GATGATTTGATTAGATTAGGTTAGGTTTGTTATTCACCTACGGAGTCACCTAGTGCAG”, for which the binding signal was 65500 fluorescence intensity (a.u.). In the case of “GGCGCACTGATTGTTCATGATTGATGCAGTGATCCGGGCACGGAGTCACCTAGTGCAG”, the binding signal is 59600 fluorescence intensity (a.u.).

Take “ACTAGTATTAAATTGACTATAAATGATTTGGAGTTAGTAGCGGAGTCACCTAGTGCAG”: the binding signal is 26300 fluorescence intensity (a.u.). As for “ATGGGCCACGGGCCCACGGACCATACGCATAGGATTCAACCGGAGTCACCTAGTGCAG”, the figure is 59500 fluorescence intensity (a.u.); as for “TAATGGTTTTCAGACAAATGGATAATTAAGCTGATAGCGACGGAGTCACCTAGTGCAG”, 65400 fluorescence intensity (a.u.); as for “AGGGTTAAATTGTCAAAATTTGTGCGACACAAACACACTCCGGAGTCACCTAGTGCAG”, 10900 fluorescence intensity (a.u.). In the case of “TTTTATCTCACCAATCAATTTAATTTCTTTATTTATTTTCCGGAGTCACCTAGTGCAG”, the binding signal is 6870 fluorescence intensity (a.u.). As for “TGTAATAATAATTTAATCGATCTTTCAAGGGGCATTCTCGCGGAGTCACCTAGTGCAG”, the figure is 8040 fluorescence intensity (a.u.); as for “TTCAACCATAAATTGAATTGAATAGGACGGATGATGGTTACGGAGTCACCTAGTGCAG”, 12700 fluorescence intensity (a.u.); as for “CTAGCCACTTGGTATAATTGACTGAGTCTTGATAAAGCTTCGGAGTCACCTAGTGCAG”, 7350 fluorescence intensity (a.u.). As for “ATGTTAATGCAAAATAAATTAAATACATAGCAAGGTACTACGGAGTCACCTAGTGCAG”, the binding signal was 11200 fluorescence intensity (a.u.). The value for “AATAATTTTCTTTTGTCACACTGTTTCTTCTCTAATCTATCGGAGTCACCTAGTGCAG” was 5890 fluorescence intensity (a.u.). As for “GCTATTAGATTGACTATATATGAATTGGAGCTAGTAGTTGCGGAGTCACCTAGTGCAG”, the figure is 42900 fluorescence intensity (a.u.); as for “TCGCTTAATTAATTTGGATTTGGATGCGGATCCCTCGCCTCGGAGTCACCTAGTGCAG”, 56000 fluorescence intensity (a.u.). For “GTTAATTAGATCATGATAAAGATTAATGTATAGATCGAGGCGGAGTCACCTAGTGCAG”, the binding signal is 62000 fluorescence intensity (a.u.). As for “GTCCCAATGATTGCCAGCCCCGGTGGACGGGTGTAGAAGCCGGAGTCACCTAGTGCAG”, the binding signal is 38100 fluorescence intensity (a.u.). The value for “GATACTAATTATAAATATTAAGTGTAGACTATTAATAAAACGGAGTCACCTAGTGCAG” was 6430 fluorescence intensity (a.u.); that for “TACTAATCATAGACTAATTAGGCTCAAAAGATTCGTCTCACGGAGTCACCTAGTGCAG” was 31300 fluorescence intensity (a.u.); that for “AGCTATTAGTAGATTGGCTATAAATGAATTGGAGTTAGTACGGAGTCACCTAGTGCAG” was 14900 fluorescence intensity (a.u.). With “CCTAATTAATCCATAATTATCAAAAGTTTACTGTAGCATCCGGAGTCACCTAGTGCAG”, the binding signal is 62800 fluorescence intensity (a.u.).

For “ATTAACTATAATTATCGGCTGCAATCTAATTCGAATGTAGCGGAGTCACCTAGTGCAG”, the binding signal is 30300 fluorescence intensity (a.u.). The value for “CTTTTAAATGTAGTATAATTATATTATAACTAATAACTAGCGGAGTCACCTAGTGCAG” was 18300 fluorescence intensity (a.u.). As for “TTCGAAAATTACCTGTAACCTTCCATCCATCACACACACACGGAGTCACCTAGTGCAG”, the figure is 3500 fluorescence intensity (a.u.); as for “GAAAATTAGTAGAGAACTAATTAGGGATAAAGTCATTATTCGGAGTCACCTAGTGCAG”, 13000 fluorescence intensity (a.u.); as for “GATAATAGATAATAGATAGATTGAAGATTAGGAAAGGGAACGGAGTCACCTAGTGCAG”, 54800 fluorescence intensity (a.u.).

Regarding “TTGTTAATTACCTTGTTTAATTAATTTCGCTAGCTTAGATCGGAGTCACCTAGTGCAG”, the binding signal is 44700 fluorescence intensity (a.u.). Consider “ACAAGTTGATGGGGACACTTTTCTTATGTAGTATATAATTCGGAGTCACCTAGTGCAG”, for which the binding signal is 3270 fluorescence intensity (a.u.). As for “TTAAAATTATTTTATAATTAATATTTATTATTATTATTAGCGGAGTCACCTAGTGCAG”, the figure is 12400 fluorescence intensity (a.u.). The value for “ATGTGTAAATTGAATTAATGGAGTTGGTTGTGAAATCGTTCGGAGTCACCTAGTGCAG” was 25300 fluorescence intensity (a.u.). As to “TGGAATGATGTGATGGAAAAGTTGAAAGTTTGTGTGTGTACGGAGTCACCTAGTGCAG”, the binding signal is 5390 fluorescence intensity (a.u.). The value for “CAAATGATGGAGGTTTCAAATTATACTGTACTTCAGCCATCGGAGTCACCTAGTGCAG” was 7400 fluorescence intensity (a.u.); that for “CCCGTGGCTCGACTTGATGGCGTGGAGAATGGACGAGTACCGGAGTCACCTAGTGCAG” was 6970 fluorescence intensity (a.u.). As for “GTCTTCAAATTATATTAGTTATAACTATAGTTCACACAATCGGAGTCACCTAGTGCAG”, the figure is 4610 fluorescence intensity (a.u.). Turning to “GTAGAGTAATTAAGTATATCCTTTTGTTCTAGTACATCGGCGGAGTCACCTAGTGCAG”, the binding signal is 4870 fluorescence intensity (a.u.). Turning to “TTCGTGATTTATATAAAACATTCCCATGTTGAAACCCTAACGGAGTCACCTAGTGCAG”, the binding signal is 15400 fluorescence intensity (a.u.). As for “TTGACAGTTAATCCTAGGTCTATCTATCGCACTGAGTTTGCGGAGTCACCTAGTGCAG”, the figure is 12400 fluorescence intensity (a.u.); as for “ATATCAATCCGATGATATTAATTTTAGCAAATAAAATTTACGGAGTCACCTAGTGCAG”, 5130 fluorescence intensity (a.u.); as for “GTAGATATTGATGATTTATATAACTTTGTTGTTGATGACTCGGAGTCACCTAGTGCAG”, 14500 fluorescence intensity (a.u.). Consider “TTCACGCTTGATTGGGCTGGGATTAAGGCCCATTTATACACGGAGTCACCTAGTGCAG”, for which the binding signal was 23500 fluorescence intensity (a.u.). As to “GCTACAATAATTAATCAATTAATTAAATTAAATTAAGTGGCGGAGTCACCTAGTGCAG”, the binding signal is 55300 fluorescence intensity (a.u.).
